Screens: PubChem BioAssay, National Center for Advancing Translational Sciences (NCATS)
IMPase Li cell – cell-permeable IMPase inhibitors with lithium potentiation. Potency, µM (series often up to 59.4 µM), for inactives: top-dose activity, negative = IMPase inhibition, actives largely listed as inhibitors. AID 1457. CHO-M1 cells, IP1 TR-FRET (IP-One), carbachol + lithium. 0.35% of 210,000 active;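 further: IP1 builds up when IMPase is blocked and the TR-FRET signal falls; potency means the concentration at half of the fitted maximal effect; plate controls were basal vehicle for no effect and high inhibitor control for full effect; nearly all actives have a fitted effect of over 50% in size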
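Readout is a homogeneous TR-FRET IP1 immunoassay (Ex 320, Em 665 and 620), where raised cytosolic IP1 lowers signal. Cells were CHO-M1 treated 30 min at 37C with test compounds plus a little lithium; AC50 values came from Hill-equation fitting.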
ALDH1A1 block – inhibitors of human aldehyde dehydrogenase 1A1 | Purified ALDH1A1, NADH fluorescence, propionaldehyde substrate | Potency, µM (series often up to 75.3 µM), without a hit: at the top dose activity, negative = inhibition, most hits filed as inhibitors | P00352 | 7.3% of 220,000 active; active means well fitted inhibition curve with a large enough effect, not every such curve was filed as active; inconclusive means small, poorly fitted or top-dose-only effect, or another doubt; inactive means no such curve, though single readings can be large or run the other way;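 further: potency means the concentration at half of the fitted maximal effect; plate controls were no enzyme wells and a reference inhibitor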
12-hLO inh – 12-hLO (ALOX12) enzyme inhibition. P18054. purified 12-hLO, xylenol orange hydroperoxide absorbance. Potency, µM (series often up to 57.1 µM), without a hit: at the highest dose activity change, negative = inhibition, actives largely listed as inhibitors. 0.12% of 150,000 active. AID 1452; further: potency means the concentration at half of the fitted maximal effect; nearly all actives have a fitted effect of over 55% in size
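Lipoxygenase turnover measured by absorbance at 573 and 405 nm after Fe-XO development. Human 12hLO 150 nM, arachidonate 40 uM, pH 7.0 Hepes buffer with detergent; 15 min compound preincubation, 30 min reaction.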
PNC assembly inh – perinucleolar compartment assembly inhibition; PC3M PTB-GFP, PNC prevalence imaging, 16 h; stronger effect = lower value; activity change (PNC), negative = inhibition, % at 10 µM; 3.1% of 140,000 active;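 active means readout at or below -70, meaning at least 70% loss of cells showing the perinucleolar compartment, a nuclear body marking cancer cells; inconclusive means readout between -30 and a set limit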;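 further: plate controls were DMSO wells for no effect and camptothecin positive control wells for full effect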
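Read-out is percentage of cells bearing a perinucleolar compartment, from automated 20x imaging of fixed, Hoechst-stained PC3M PTB-GFP cells. Cells were seeded 4 h, then exposed 16 h to compound (23 nl of library stock) in duplicate plates.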
IMPase cell inh – membrane-permeable compound that blocks inositol monophosphatase. 120,000 tested, under 10 active. CHO-M1 cells, IP1 accumulation, HTRF TR-FRET ratio. inhibition (IP1 accumulation), % at 46.1 µM. P97697. AID 901; active means well fitted curve in the direction sought with a large enough effect in the signal ratio, not every such curve was filed as active; inconclusive means small, poorly fitted or top-dose-only effect, or a change in a side signal; inactive means no such curve, though single readings can be large or run the other way; the % refers to the signal ratio;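 further: cells stimulated with carbachol in lithium chloride buffer; plate controls were DMSO basal wells for no effect and reference inhibitor wells for full effect; higher means more IMPase inhibition seen as more IP1 and lower FRET ratio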
Target sequence (P97697 whole entry, looked up): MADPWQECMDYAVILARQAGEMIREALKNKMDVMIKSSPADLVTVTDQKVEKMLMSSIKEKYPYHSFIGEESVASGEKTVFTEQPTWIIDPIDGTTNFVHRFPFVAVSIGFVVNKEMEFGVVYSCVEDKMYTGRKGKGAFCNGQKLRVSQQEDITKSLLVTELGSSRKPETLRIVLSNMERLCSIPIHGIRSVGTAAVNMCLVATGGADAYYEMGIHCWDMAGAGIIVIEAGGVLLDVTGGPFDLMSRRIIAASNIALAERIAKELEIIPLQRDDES
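In this qHTS, compounds (final up to 46 uM) act on CHO-M1 cells that are then activated through the M1 receptor with carbachol, in pH 7.4 buffer containing 50 mM LiCl, for 30 min. IP1 accumulation is quantified by the IP-One immunoassay.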
HPGD block – HPGD (human) dehydrogenase inhibition. P15428. purified HPGD, NADH fluorescence kinetic, PGE2 substrate. Potency, µM, for the others: at the highest dose activity change, negative = inhibition, most hits filed as inhibitors. 4.3% of 150,000 active; active means well fitted inhibition curve with a large enough effect, not every such curve was filed as active; inconclusive means small, poorly fitted or top-dose-only effect, or another doubt; inactive means no such curve, though single readings can be large or run the other way; further: potency means the concentration at half of the fitted maximal effect
Target sequence (P15428 whole entry, looked up): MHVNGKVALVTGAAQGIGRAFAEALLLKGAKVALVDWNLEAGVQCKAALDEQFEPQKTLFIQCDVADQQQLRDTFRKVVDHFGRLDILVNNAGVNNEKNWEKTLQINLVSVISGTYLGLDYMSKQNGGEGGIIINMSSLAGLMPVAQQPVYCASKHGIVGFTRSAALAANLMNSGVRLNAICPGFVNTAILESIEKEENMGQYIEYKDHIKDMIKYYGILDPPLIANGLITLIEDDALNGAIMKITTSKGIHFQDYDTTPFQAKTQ
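20 nM HPGD preincubated 15 min at room temperature with compound in 50 mM Tris-HCl pH 8, 0.01% Tween 20. Started with 1 mM NAD+ and 30 uM prostaglandin E2; NADH fluorescence (360/450 nm) read 5 times over 30-s intervals, last minus first.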
Active calls of the source: *; [ ] = remark or other dose. Sampled rows, rich in hits. Any-hit rate of the full collection: about 11%. Unless noted, the call rests on the fitted dose curve; in most records, active means well fitted curve in the direction sought with a large enough effect; inconclusive means small, poorly fitted or top-dose-only effect, or another doubt; inactive means no such curve, though single readings can be large; an effect the other way counts as inactive or inconclusive. Unless noted, on the % scale 0 is the no-effect control and ±100 the full control effect.

For C/C=C/C(=O)Nc1nnc(-c2ccccc2C)s1 the results were IMPase Li cell 10µM* and ALDH1A1 block 7%.
For O=C(Cc1ccccc1)n1nc(-c2ccco2)nc1SCc1ccccc1 the results were IMPase Li cell 45%[38.3 µM], ALDH1A1 block inconclusive, 12-hLO inh 1%, PNC assembly inh inconclusive, IMPase cell inh 5 and HPGD block 4.5µM*.
COc1ccc(Oc2ncc3nc(-c4ccc(OC)cc4)c(=O)n(Cc4cccs4)c3n2)cc1 was read as IMPase Li cell inconclusive, ALDH1A1 block inconclusive, 12-hLO inh -1% and HPGD block -5%.
Screening CSCCOC(=O)c1[nH]c2c(c1C)C(=O)CC(c1ccco1)C2 (stereo not drawn) returned IMPase Li cell 34%[38.3 µM], ALDH1A1 block inconclusive, 12-hLO inh -2%, PNC assembly inh -90*, IMPase cell inh -5 and HPGD block -5%.
`CCCCCC(=O)NNC(=O)Cc1ccc([N+](=O)[O-])cc1` gave IMPase Li cell 6% and ALDH1A1 block -10%.
`O=C(CNc1ccc(Br)cc1)c1ccccc1` gave IMPase Li cell -16%[38.3 µM], ALDH1A1 block 20µM*, 12-hLO inh -6%, PNC assembly inh 95, IMPase cell inh 2 and HPGD block -17%.
O=C(NC1CCCCC1NC(=O)c1cccs1)c1cccs1 (stereo not drawn) was read as IMPase Li cell 1%[38.3 µM], ALDH1A1 block 9%, 12-hLO inh 3%, PNC assembly inh 38, IMPase cell inh 4 and HPGD block -8%.
`CCn1ncc(CNC(=O)C2(C)CC2(Cl)Cl)c1C` (stereo not drawn) gave IMPase Li cell 1%, ALDH1A1 block -1%, 12-hLO inh -5%, PNC assembly inh inconclusive and HPGD block 11µM*.
O=C(CCNc1cc(Cl)cc(Cl)c1)c1ccco1 was read as IMPase Li cell 7%[38.3 µM], ALDH1A1 block 7.9µM*, 12-hLO inh -5%, PNC assembly inh -3, IMPase cell inh 0 and HPGD block -16%.
Screening CCOc1cccc(C=Nc2cc(C)cc(C)c2O)c1O returned IMPase Li cell 30%[38.3 µM], ALDH1A1 block 22µM*, 12-hLO inh -9%, PNC assembly inh inconclusive, IMPase cell inh 2 and HPGD block 11µM*.
For CCCCc1ccc(NC(=O)CSc2nc3ccccc3nc2N2CCOCC2)cc1 the results were IMPase cell inh 6.
Screening c1nc(N2CCNCC2)c2cc(-c3ccc4c(c3)OCO4)ccc2n1 returned IMPase Li cell -1%, ALDH1A1 block -10%, 12-hLO inh -7% and HPGD block -20%.
Screening NC(=O)C1CCN(C2CC(=O)N(c3ccc(F)c(Cl)c3)C2=O)CC1 (stereo not drawn) returned IMPase Li cell 0%[38.3 µM], ALDH1A1 block 25µM*, 12-hLO inh -4%, PNC assembly inh 13, IMPase cell inh 0 and HPGD block -11%.
`CC1=C(C(=O)Nc2cc(C)ccc2C)C(c2cccs2)NC(=S)N1` (stereo not drawn) gave IMPase Li cell 4%[38.3 µM], ALDH1A1 block 5.6µM*, 12-hLO inh 3%, PNC assembly inh 89, IMPase cell inh -1 and HPGD block -1%.
Screening CCOC(=O)c1ccccc1OCc1cc(/C=N/n2cnnc2)ccc1OC returned IMPase Li cell -1%[38.3 µM], ALDH1A1 block -6%, 12-hLO inh 8%, PNC assembly inh 66, IMPase cell inh 6 and HPGD block -16%.
COCc1cc(C)nc(SCC[N+](C)(C)CC(=O)c2ccc(Br)cc2)c1C#N was read as IMPase Li cell 24% and ALDH1A1 block 7.9µM*.
`CCOC(=O)c1c(C)n(-c2ccccc2)c2ccc(OC(=O)c3ccccc3)cc12` gave IMPase cell inh -1.
CCOC(=O)C1CCN(C(=O)N(C)C)CC1 was read as IMPase Li cell 4%[38.3 µM], ALDH1A1 block 6%, 12-hLO inh -8%, PNC assembly inh inconclusive, IMPase cell inh 4 and HPGD block -17%.
Screening COc1ccc2[nH]c(=O)c(CN(C)C(=O)C3CCCCC3)cc2c1 returned IMPase Li cell 28µM*, ALDH1A1 block inconclusive, 12-hLO inh 4%, PNC assembly inh inconclusive, IMPase cell inh -6 and HPGD block inconclusive.
Screening O=C(Oc1ccc(C(=S)N2CCC(O)CC2)cc1)c1ccc(Cl)cc1 returned IMPase Li cell -6% and ALDH1A1 block -5%.
COc1ccc(Cn2nnnc2C(c2cccs2)N2CCCCCC2)cc1 (stereo not drawn) was read as IMPase Li cell 25%, ALDH1A1 block 13µM*, 12-hLO inh 2%, PNC assembly inh 13, IMPase cell inh inconclusive and HPGD block -16%.
CC(C)C[C@H](N)CSSC[C@@H](N)CC(C)C was read as IMPase Li cell 7%, ALDH1A1 block 2%, 12-hLO inh -5%, IMPase cell inh 10 and HPGD block -3%.
`CCOc1cccc(-c2nnc3sc(-c4cccs4)nn23)c1` gave IMPase Li cell inconclusive, ALDH1A1 block -5%, 12-hLO inh 4%, PNC assembly inh -127*, IMPase cell inh -3 and HPGD block -25%.
For O=C(O)/C=C/C(=O)Nc1nccs1 the results were ALDH1A1 block 0%.
For O=S(=O)(N/N=C/c1ccc2c(c1)OCCO2)c1ccc(Cl)cc1 the results were IMPase Li cell 11%[38.3 µM], ALDH1A1 block -6%, 12-hLO inh -5%, PNC assembly inh inconclusive, IMPase cell inh 1 and HPGD block -16%.
Screening CCOC(=O)c1c(NC(=O)CSC(=S)N(C)C)sc(C)c1C returned IMPase Li cell 12%, ALDH1A1 block 25µM*, 12-hLO inh -3%, PNC assembly inh -16 and HPGD block -18%.
For COC(=O)c1ccc(C(NC(=O)OCc2ccccc2)/C(F)=C/[C@@H](C)C(=O)NCCc2c[nH]c3ccc(OC)cc23)cc1 (stereo partly drawn) the results were IMPase Li cell 0%, ALDH1A1 block inconclusive, 12-hLO inh 0% and HPGD block -13%.
O=C(CSc1nnc(Cc2cccs2)n1Cc1ccco1)Nc1ccc(Br)cc1 was read as IMPase Li cell 48%[38.3 µM], ALDH1A1 block 20µM*, 12-hLO inh -28%, PNC assembly inh -14, IMPase cell inh 17 and HPGD block inconclusive.
For CCCCNCc1cc(OC)c(OCC(N)=O)cc1Br the results were IMPase Li cell -3%, ALDH1A1 block 3%, 12-hLO inh 1%, PNC assembly inh -100*, IMPase cell inh -3 and HPGD block -17%.
